The panel holds about 83,000 compounds, 20% with a hit somewhere; the sample as a whole holds those more often.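 96-well plates, one dose, 48 hours. Percent growth reported; active if below 10.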 Active and inactive are the calls of the source.

In one assay the test system is T-47D breast. As to the kind of experiment: NCI-60 one-dose screen, 48 h (100 = growth as untreated, 0 = no growth, -100 = all killed). To be noted: 10 µM unless noted.
`CC(C)n1cnc2c(=S)nc[nH]c21`: the growth is 101% (inactive).
As for `COC(C(=O)[C@@H](O)[C@@H](C)O)[C@@H]1Cc2cc3cc(O[C@H]4C[C@@H](O[C@H]5C[C@@H](O)[C@H](O)C(C)O5)[C@H](O)C(C)O4)cc(O)c3c(O)c2C(=O)[C@H]1O[C@H]1C[C@@H](O[C@H]2C[C@@H](O[C@H]3C[C@@H](OC)[C@H](O)C(C)O3)[C@@H](O)C(C)O2)[C@H](O)C(C)O1` (stereo partly drawn), the growth is 35.2% (inactive).
The same measure, in the same setting: as for `Cc1cccnc1NC(=S)Nc1ncccc1C`, the figure is 99.7% (inactive).
As for `NC(=O)c1c(NC(=O)c2ccccc2)sc2c1CCC(=O)C2`, the growth is -9.93% (active).
As for `CCCC(=O)NC(c1ccc2c(c1)OCO2)c1ccc2cccnc2c1O` (stereo not drawn), the growth was 19.8% (inactive).
On the same count and under the same terms, for `CCCCNc1ccc(C#N)c(OCCN(CC)CC)c1` the value was 104% (inactive); for `Cc1ccccc1NC(=O)c1sc2nc(C)c(C(=O)/C=C/c3ccccc3)cc2c1N`, 32% (inactive); for `COc1ccc(C(=O)Nc2ncc(Cc3ccc(F)cc3)s2)cc1`, 33.6% (inactive).
On the same count and under the same terms, as for `COC(=O)c1c2c(c[n+]([O-])c1C)C(=O)C(NCc1ccccc1)=CC2=O`, the figure is -31.8% (active); as for `Cn1ccc2c3c(ccc21)CC3=O`, 105% (inactive); as for `COc1ccc2c3c([nH]c2c1)C(=O)c1nc(C)ccc1C3=O`, 48.5% (inactive).
Same read-out and setting: for `COC(=O)c1c2c(c(C)[n+]([O-])c1C)C(=O)C=C(NCc1ccc(OC)cc1)C2=O` the value was -31% (active); for `O=C1Nc2ccccc2[C@]12CC(c1ccccc1)=NN2`, 66.6% (inactive).
On to `CCOc1nc(-c2ccccc2)cc2c(O)c(C(=O)NN)[nH]c(=O)c12`, for which the growth was 108% (inactive).
`CCN(CC)C(=S)SC(SC(=S)N(CC)CC)C(=O)c1nnn(-c2ccc([N+](=O)[O-])cc2)c1C`: the growth was 76.4% (inactive).
Turning to `CCOC(=O)/C=C1\S/C(=N\Nc2cc(=O)[nH]c3ccc(Cl)cc23)N(c2ccccc2)C1=O`, the growth was 66.8% (inactive).
Still for that read-out and setting: for `CCCc1cc(NC)nc(S(=O)(=O)CC)n1` the value was 111% (inactive); for `O=C(N/N=C/c1ccc(F)cc1)c1ccc(C(F)(F)F)nc1Nc1cccc(C(F)(F)F)c1`, -3.3% (active).
For the compound `CCn1c(SCC(=O)c2ccc(Br)cc2)nnc1-c1ccncc1`, the growth was 105% (inactive).
Still for that read-out and setting: for `COC(=O)c1cc(-c2ccccc2)[nH]c1N/N=C/c1c(Cl)cccc1Cl` the value was 38.5% (inactive); for `O=C(Nc1nn(-c2ccc(Cl)cc2Cl)nc1-c1ccccc1)c1ccccc1`, 103% (inactive); for `CC(=O)N(N=Nc1ccccc1)c1cccc2ccccc12`, 84.7% (inactive).
The same measure, in the same setting: for `C#COc1cccc(Nc2ncnc3ncc(NC(=O)CCl)cc23)c1` the value was 30.5% [6.25 µM] (inactive).
Take `COc1cc(CNS(=O)(=O)c2ccc(C)cc2)ccc1OCc1cn(-c2ccc(Br)cc2)nn1`: the growth is 101% (inactive).
Still for that read-out and setting: for `Nc1ncnc2c1N=C(c1ccc3c(c1)OCO3)CC(c1ccc([N+](=O)[O-])cc1)N2` (stereo not drawn) the value was 72.4% (inactive).
The same measure, in the same setting: for `COC(=O)c1cc(-c2ccc(OC)cc2)[nH]c1N/N=C/c1c(Cl)cccc1Cl` the value was 45.5% (inactive); for `CN(CCOc1ccc(C#N)cc1)CCOc1ccc(C#N)cc1`, 79.9% (inactive).
Still for that read-out and setting: as for `O=C(O)/C(=C\c1ccc(Cl)cc1)c1ccc(Cl)cc1`, the figure is 95.9% (inactive).

The test system of another assay is BT-549 breast. The assay is described as above. The settings on record: 10 µM unless noted.
As to `COc1cccc([C@H]2c3[nH]c4ccccc4c3C[C@H]3C(=O)N(CCCCCCC(=O)NO)CC(=O)N23)c1`, the growth was 77.9% (inactive).
`Clc1ccc(CNc2c3ccccc3nc3ccccc23)cc1`: the growth is 70.9% (inactive).
As for `COC(=O)c1c2c(c(C)[n+]([O-])c1C)C(=O)C=C(NCc1ccc(Br)cc1)C2=O`, the growth was -93.5% (active).
As for `COc1ccc(C/C(C)=C(/c2ccc(OCCN3CCCCC3)cc2)c2ccc(OC(=O)NCc3ccccc3)cc2)cc1`, the growth was -76.4% (active).
Still for that read-out and setting: for `O=C1c2cccc(NCCN=Cc3cc(O)ccc3O)c2C(=O)c2c(NCCN=Cc3cc(O)ccc3O)cccc21` the value was 41.7% (inactive); for `CS(=O)(=O)c1cccc(-c2c(-c3cccc(OS(N)(=O)=O)c3)nc3sccn23)c1`, 100% (inactive).
`CCCCC[C@@H]1Cc2cc(O)c(C(=O)O)c3c2[C@H](C[C@]2(OC[C@@H](CC(=O)[C@@](C)(CC)C(=O)OC)[C@@H]2C)O3)O1`: the growth was 121% (inactive).
Same read-out and setting: as for `Cc1ccc(Cl)cc1Nc1nc(C(F)(F)F)ccc1C(=O)N/N=C/c1cccnc1`, the figure is 36.7% (inactive).
For `CCCC(O)Cn1ncc(C(=O)OCC)c1NC(=O)NCc1ccccc1F` (stereo not drawn), the growth was 90.2% (inactive).
On the same count and under the same terms, as for `COc1ccc(-c2nc(/C=C3\SC(=NCc4ccccc4)NC3=O)c3ccccn23)cc1`, the figure is -92.9% (active); as for `COc1cccc(NC(=O)Cn2cc(CN3CCN(c4ccnc5cc(Cl)ccc45)CC3)nn2)c1`, 77.2% (inactive).
Still for that read-out and setting: for `CO[C@H]1/C=C(/C)CCC[C@H](C)[C@H](O)[C@@H](C)C(=O)C(C)(C)[C@@H](O)CC(=O)O[C@@H]1/C(C)=C/c1csc(C)n1` the value was 32.3% (inactive); for `CC(C)n1cnc2c(=S)nc[nH]c21`, 112% (inactive).
In the case of `COC(C(=O)[C@@H](O)[C@@H](C)O)[C@@H]1Cc2cc3cc(O[C@H]4C[C@@H](O[C@H]5C[C@@H](O)[C@H](O)C(C)O5)[C@H](O)C(C)O4)cc(O)c3c(O)c2C(=O)[C@H]1O[C@H]1C[C@@H](O[C@H]2C[C@@H](O[C@H]3C[C@@H](OC)[C@H](O)C(C)O3)[C@@H](O)C(C)O2)[C@H](O)C(C)O1` (stereo partly drawn), the growth was 38.2% (inactive).
Turning to `Cc1cccnc1NC(=S)Nc1ncccc1C`, the growth was 96.1% (inactive).
Take `NC(=O)c1c(NC(=O)c2ccccc2)sc2c1CCC(=O)C2`: the growth is 9.17% (active).
On the same count and under the same terms, as for `CCCC(=O)NC(c1ccc2c(c1)OCO2)c1ccc2cccnc2c1O` (stereo not drawn), the figure is 34.6% (inactive); as for `CCCCNc1ccc(C#N)c(OCCN(CC)CC)c1`, 98.2% (inactive).
As to `Cc1ccccc1NC(=O)c1sc2nc(C)c(C(=O)/C=C/c3ccccc3)cc2c1N`, the growth was 21.5% (inactive).
For `COc1ccc(C(=O)Nc2ncc(Cc3ccc(F)cc3)s2)cc1`, the growth is 40.4% (inactive).
On the same count and under the same terms, for `COC(=O)c1c2c(c[n+]([O-])c1C)C(=O)C(NCc1ccccc1)=CC2=O` the value was -88.7% (active).
The same measure, in the same setting: as for `Cn1ccc2c3c(ccc21)CC3=O`, the figure is 106% (inactive).
The same measure, in the same setting: as for `COc1ccc2c3c([nH]c2c1)C(=O)c1nc(C)ccc1C3=O`, the figure is 71.7% (inactive); as for `COC(=O)c1c2c(c(C)[n+]([O-])c1C)C(=O)C=C(NCc1ccc(OC)cc1)C2=O`, -88.8% (active).
`O=C1Nc2ccccc2[C@]12CC(c1ccccc1)=NN2`: the growth is 59.3% (inactive).
In the case of `CCOc1nc(-c2ccccc2)cc2c(O)c(C(=O)NN)[nH]c(=O)c12`, the growth is 126% (inactive).
On the same count and under the same terms, for `CCN(CC)C(=S)SC(SC(=S)N(CC)CC)C(=O)c1nnn(-c2ccc([N+](=O)[O-])cc2)c1C` the value was 109% (inactive); for `CCOC(=O)/C=C1\S/C(=N\Nc2cc(=O)[nH]c3ccc(Cl)cc23)N(c2ccccc2)C1=O`, 93.7% (inactive); for `CCCc1cc(NC)nc(S(=O)(=O)CC)n1`, 105% (inactive).
Regarding `O=C(N/N=C/c1ccc(F)cc1)c1ccc(C(F)(F)F)nc1Nc1cccc(C(F)(F)F)c1`, the growth is 1.7% (active).
Same read-out and setting: as for `CCn1c(SCC(=O)c2ccc(Br)cc2)nnc1-c1ccncc1`, the figure is 116% (inactive); as for `COC(=O)c1cc(-c2ccccc2)[nH]c1N/N=C/c1c(Cl)cccc1Cl`, 24.1% (inactive).
On the same count and under the same terms, for `O=C(Nc1nn(-c2ccc(Cl)cc2Cl)nc1-c1ccccc1)c1ccccc1` the value was 119% (inactive); for `CC(=O)N(N=Nc1ccccc1)c1cccc2ccccc12`, 69.5% (inactive); for `C#COc1cccc(Nc2ncnc3ncc(NC(=O)CCl)cc23)c1`, 28.6% [6.25 µM] (inactive).
The same measure, in the same setting: for `COc1cc(CNS(=O)(=O)c2ccc(C)cc2)ccc1OCc1cn(-c2ccc(Br)cc2)nn1` the value was 110% (inactive).
For `Nc1ncnc2c1N=C(c1ccc3c(c1)OCO3)CC(c1ccc([N+](=O)[O-])cc1)N2` (stereo not drawn), the growth is 96.2% (inactive).
On to `COC(=O)c1cc(-c2ccc(OC)cc2)[nH]c1N/N=C/c1c(Cl)cccc1Cl`, for which the growth was -9.36% (active).
Take `CN(CCOc1ccc(C#N)cc1)CCOc1ccc(C#N)cc1`: the growth is 91.3% (inactive).
Same read-out and setting: for `O=C(O)/C(=C\c1ccc(Cl)cc1)c1ccc(Cl)cc1` the value was 82% (inactive).
